From PubChem
This is a sample that favours compounds with a hit; in the whole collection about 19% have one here.
HT1080NT lethal: qHTS for induction of synthetic lethality in tumor cells producing 2HG: qHTS for the HT-1080-NT fibrosarcoma cell line; HT-1080-NT fibrosarcoma viability, CellTiter-Glo ATP luminescence, 48 h; Potency, µM (highest dose often 46.1 µM), for the others: at the top dose activity, negative = less viability, actives largely listed as cytotoxic; actives 1.6% (n = 360,000); AID 686970, 2013;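 note: NT is the 2HG producing partner of a matched IDH1 knockdown line; potency is the fitted concentration of half-maximal effect; 0% = DMSO-treated cells and -100% = media-only wells without cells; nearly all actives have a fitted effect of over 55% in size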
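Toxicity toward the 2HG-producing NT line was scored as %Activity, normalised to DMSO and no-cell wells, from CellTiter-Glo luminescence after 48 hours' treatment.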
IL1B secr inh: qHTS for Inhibitors of Inflammasome Signaling: IL-1-beta AlphaLISA Primary Screen; THP-1 LPS/ATP IL-1B secretion, AlphaLISA, 16 h; hits give low values; activity change, % at 57.5 µM; actives 4.7% (n = 360,000); in the data active = activity change below about -50%; inconclusive = mostly about -30% to -49%
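THP-1 cells pretreated 1 hr with compounds (up to 57.5 uM final), then stimulated with LPS (250 ng/mL final) plus ATP (1.25 mM final); secreted IL-1B measured by AlphaLISA after 16 hr, decreased signal indicating inhibition.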
TDP1 cell CPT: qHTS for Inhibitors of human tyrosyl-DNA phosphodiesterase 1 (TDP1): qHTS in cells in presence of CPT. Potency, µM (series often up to 46.2 µM), inactives show at the highest dose activity change, negative = growth inhibition, most hits filed as inhibitors. actives 12% (n = 420,000). chicken DT40 Tdp1-/-;hTDP1 cells + 20 nM CPT, ATP luminescence, 48 h; note: potency is the fitted concentration of half-maximal effect; nearly all actives have a fitted effect of over 55% in size
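Chicken DT40 Tdp1-/- cells complemented with human TDP1, 400 cells/well, exposed to compounds plus 20 nM camptothecin for at least 48 h at 37 C; viability read as ATP content by CellTiter-Glo luminescence.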
HT1080 IDH1KD tx: qHTS for induction of synthetic lethality in tumor cells producing 2HG: qHTS for the HT-1080-IDH1KD cell line; HT-1080 IDH1 knockdown viability, ATP luminescence, 48 h; Potency, µM (highest dose often 46.1 µM), without a hit: at the highest dose activity, negative = toxicity, usual class: cytotoxic; actives 2% (n = 360,000); AID 686971, 2013;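 note: potency is the fitted concentration of half-maximal effect; 0% = DMSO wells and -100% = cell-free medium wells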
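Assay cells: HT-1080 with IDH1 knockdown, 750 per well, RPMI/5% FBS. Exposure: 48 h at 37 °C following 2 h pre-incubation. Read: CellTiter-Glo luminescence; fitted concentration-response, curve class assigned.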
TDP1 cell noCPT: qHTS for Inhibitors of human tyrosyl-DNA phosphodiesterase 1 (TDP1): qHTS in cells in absence of CPT; Potency, µM (highest dose often 46.2 µM), inactives show top-dose activity change, negative = growth inhibition, actives largely listed as inhibitors; DT40 Tdp1-/- hTDP1 cells, no CPT, ATP luminescence, 48 h; actives 15% (n = 420,000); AID 686978, 2013; note: potency is the fitted concentration of half-maximal effect; nearly all actives have a fitted effect of over 55% in size
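A cellular qHTS used chicken DT40 cells lacking endogenous Tdp1 but carrying stably transfected human TDP1. Compounds were applied without camptothecin, and cell growth kinetics were judged by ATP-dependent luminescence after ≥48 hr.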
Active calls of the source: *; i = inactive; ? = inconclusive; . = not tested or not shown; ! = repeats disagree; [ ] = remark or other dose. Unless noted, calls come from the whole dose curve; as a rule, active = well fitted curve in the direction sought with a large enough effect; inconclusive = small, poorly fitted or top-dose-only effect, or another doubt; inactive = no such curve, though single readings can be large; an effect the other way counts as inactive or inconclusive. Unless noted, % is set by controls: 0 for no effect and ±100 for the full control effect.

SMILES	HT1080NT lethal	IL1B secr inh	TDP1 cell CPT	HT1080 IDH1KD tx	TDP1 cell noCPT
Cc1ncc2c(c1CNC(=O)c1ccc3c(c1)OCO3)CCN(C(=O)c1cn3ccccc3n1)C2	.	.	17%[9.04 µM]	.	-15%
CCOC(=O)c1c(CN2CCN(CC#N)CC2)n(C)c2cc(Br)c(OC)cc12	?	-63*	?	21µM*	?
C/C(Cn1cnc([N+](=O)[O-])n1)=N\NC(=O)c1ccc(O)cc1O	-17%	-3	1%	1%	8%
CC[n+]1ccc(/C=C/c2c[nH]c3ccccc23)cc1	?	0	2.3µM*	-28%	2.1µM*
O=C(Nc1ccc2oc(-c3ccccc3Cl)nc2c1)c1ncn[nH]1	1%	-1	-8%	-2%	1%
O=C(NCc1ccco1)C1CCCN1C(=O)Nc1cccc(Cl)c1 (centres undefined)	-2%	12	-7%	-4%	9%
O=C(CCS(=O)(=O)c1cccc2nonc12)Nc1ccc(F)cc1F	.	.	-1%	.	-3%
CCCOC(=O)c1ccc(Oc2cn[nH]c2-c2ccc(OCC)cc2O)cc1	?	-75*	?	?	?
CCC(=O)c1ccc(OCC(=O)OCC(=O)c2cc(C)n(C)c2C)cc1	8%	12	3%	10%	5%
CCOc1ccccc1C1C(C(=O)Nc2ccccc2OC)=C(C)Nc2nc3ccccc3n21 (centres undefined)	.	.	3%	.	-17%
COc1cc(O)c(NC(C)=O)c2nonc12	0%	9	-15%	-2%[9.24 µM]	-16%
CC(NC(=O)CCCCCCN1C(=O)c2ccccc2C1=O)c1ccc2c(c1)CCCC2 (centres undefined)	0%	-10	23µM*	-3%	?
COc1ccc(OC)c2[nH]c(=O)c(CCNC(=O)c3ccc(S(=O)(=O)N4CCCC4)cc3)cc12	-3%	6	?	5%	?
COc1cccc(CNc2ncnc3sc(C(=O)N4CC5CCC4C5)c(C)c23)c1OC (centres undefined)	.	.	-10%[9.04 µM]	.	-15%
CC1(C)Cc2ccccc2-c2n[nH]c(=S)n21	14µM*	2	?	11µM*	23µM*
O=C(COc1ccccc1C(=O)OCC(=O)N1CCOCC1)Nc1ccc(Br)cc1	1%	.	16µM*	3%	14µM*
COc1ccc(-c2nnc(SCC(=O)NCCC(C)C)nc2-c2ccc(OC)c(OC)c2)cc1OC	-1%	?	?	-14%	?
CCc1ccc(S(=O)(=O)N(C(=O)c2ccncc2)c2ccc(OC(=O)c3ccncc3)cc2)cc1	-13%	-61*	?	-4%	?
CCOC(=O)C1CCCN(C(=O)Cn2ncc3c4ccccc4n(Cc4ccc(F)cc4)c3c2=O)C1 (centres undefined)	.	.	23µM*	.	15µM*
COc1ccc(CCNc2nc(SCc3ccc(F)cc3)nc3ccccc23)cc1OC	.	.	7.3µM*	.	7.3µM*
C#CCn1c(=NC(=O)CSC(C)=O)sc2cc(F)ccc21	0%	-1	10µM*	1%	21µM*
CCOC(=O)C1=C(C)N=c2sc(=Cc3cc(Cl)c(OCC(=O)O)c(OC)c3)c(=O)n2C1c1ccccc1Cl (centres undefined)	?	3	?	-9%	21µM*
O=C(CN1CCOCC1)N/N=C/c1ccc(C(=O)O)cc1	17%	-12	-5%	21%	19%
Cn1c(CNC(=O)c2ccc3c(c2)OCO3)nnc1SCC(=O)Nc1ccc(F)cc1	-17%	3	0%	-8%	3%
CCN(CC)c1ccc(S(=O)(=O)N2CCOCC2)cc1NC(=O)COC(=O)/C=C/c1ccco1	4%	-1	23µM*	1%	26µM*
SMILES	HT1080NT lethal	IL1B secr inh	TDP1 cell CPT	HT1080 IDH1KD tx	TDP1 cell noCPT
Cc1ccc(C(C)C)c(OCC(=O)NC2CCN(C)CC2)c1	1%	-15	2%	-4%	14%
CCCCNC(=O)CSc1nc2ccccc2nc1Cc1ccc(Cl)cc1	.	.	-5%	.	-8%
CCCOc1ccccc1C(=O)Nc1ccc(S(=O)(=O)N2CCN(C)CC2)cc1	-19%	-16	18µM*	-9%	16µM*
CN(CC(=O)Nc1ccccc1Br)C(=O)C(Cc1ccccc1)NC(=O)c1ccccc1 (centres undefined)	0%	i	?	-12%	?
COc1cc(OC)c(NC(=O)N2CCOCC2)cc1Cl	23%	-14	12%	9%	4%
CCCn1c(-c2cc(OC)c(OC)c(OC)c2)nc2c1c(=O)[nH]c(=O)n2Cc1ccccc1	-12%	4	3.3µM*	-28%	-97%
COc1ccc(C(C(=O)NC2CCCC2)N(C(=O)c2ccoc2C)c2ccc(C)c(C)c2)cc1 (centres undefined)	-19%	?	?	?	13µM*
CC(C)n1cc(C(=O)c2cc(Br)ccc2O)cc(C#N)c1=O	0%	-18	?	-1%	18µM*
O=C(OCCN1CCN(C2=NS(=O)(=O)c3ccccc32)CC1)c1cccc(Br)c1	-1%	i	-15%	-10%	-6%
CSc1cc(-c2ccc(Cl)cc2)c(C(=O)NC(C)C)s1	18%	-14	9.2µM*	10%	12µM*
Cc1ccc(-n2nc3c(=O)n(CC(=O)NCCCc4ccccc4)nc(C)c3c2C)cc1	-2%	4	?	?	23µM*
CCOC(=O)C1CCN(S(=O)(=O)c2ccc3[nH]c4c(c3c2)CCCC4)CC1	-11%	44	?	25%	-19%
COc1ccc(C(CNC(=O)C(Cc2ccccc2)NC(N)=O)N(C)C)cc1 (centres undefined)	6%	14	16%	2%	0%
CCOc1ccc(CCNC(=O)CCc2c(C)nc3cc(-c4ccccc4OC)nn3c2C)cc1	.	.	?	.	15µM*
COc1ccc(S(=O)(=O)CCC(=O)N2CCN(c3ccc(F)cc3)CC2)cc1	16%	-1	21µM*	6%	26µM*
C=CCOC(=O)C1=C[C@H](c2csc3ccccc23)C[C@H](OCc2ccc(CO)cc2)O1	-10%	0	?	-3%	21µM*
COc1ccc(/C=C2\CCc3ccccc3C2=O)cc1O	2.3µM*	10	0.52µM*	4.1µM*	0.82µM*
CCC(C(=O)OCC(=O)N(CCOC)c1c(N)n(Cc2ccccc2)c(=O)[nH]c1=O)c1ccccc1 (centres undefined)	-8%	3	-10%	0%	-1%
COC(=O)c1ccccc1NC(=O)NCc1c(C)nn(C)c1C	9%	44	-28%	3%	?
O=S(=O)(c1cc(Cl)ccc1Cl)N1CCc2ccccc21	8%	24	?	2%	?
COc1cccc(N2C(=O)C3C(C2=O)C2C=CC3C23CC3)c1 (centres undefined)	1%	13	4%	-2%	-9%
